Screens (PubChem)
Only some compounds are listed: those with a hit (about 17% of all), similar ones and a draw of the others.
TDP1 cell noCPT: qHTS for Inhibitors of human tyrosyl-DNA phosphodiesterase 1 (TDP1): qHTS in cells in absence of CPT. hit rate 15% among 420,000. Potency, µM (doses to about 46.2 µM), actives largely listed as inhibitors. DT40 Tdp1-/- hTDP1 cells, no CPT, ATP luminescence, 48 h. AID 686978, 2013; also: nearly all actives have a fitted effect of over 55% in size
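A cellular qHTS used chicken DT40 cells lacking endogenous Tdp1 but carrying stably transfected human TDP1. Compounds were applied without camptothecin, and cell growth kinetics were judged by ATP-dependent luminescence after ≥48 hr.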
HepG2 tox: qHTS for Inhibitors of TGF-b: Cytotox Counterscreen | HepG2 CAGA-GFP viability, ATP luminescence, 18 h | Potency, µM (top dose mostly 46.1 µM), hits mostly cytotoxic | hit rate 0.76% among 410,000 | AID 588856, 2011
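CellTiter-Glo luminescence gave cytotoxicity after 18 hours at 37 degrees C. The cells were HepG2 CAGA-GFP in 1% FBS DMEM, stimulated with 500 pg/mL TGF-beta after compound addition. %Activity was normalised to no-cell wells (complete cell-killing) and DMSO (no toxicity), and curves were fitted and classified.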
HT1080 IDH1KD tx: qHTS for induction of synthetic lethality in tumor cells producing 2HG: qHTS for the HT-1080-IDH1KD cell line. HT-1080 IDH1 knockdown viability, ATP luminescence, 48 h. Potency, µM (doses to about 46.1 µM), hits mostly cytotoxic. hit rate 2% among 360,000. AID 686971, 2013
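In this qHTS, HT-1080 cells depleted of IDH1 are exposed for 48 h at 37 °C to compound titrations. Toxicity is scored from CellTiter-Glo luminescence, with DMSO as full viability and medium alone as none.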
DT40 TDP1 CPT: qHTS for Inhibitors of human tyrosyl-DNA phosphodiesterase 1 (TDP1): qHTS in cells in presence of CPT | chicken DT40 Tdp1-/-;hTDP1 cells + 20 nM CPT, ATP luminescence, 48 h | Potency, µM (top dose mostly 46.2 µM), most hits filed as inhibitors | AID 686979, 2013 | hit rate 12% among 420,000; also: nearly all actives have a fitted effect of over 55% in size
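Chicken DT40 Tdp1-/- cells stably complemented with human TDP1 were seeded at 400 cells/well in medium containing 20 nM camptothecin, exposed to pin-transferred compounds, and grown at 37 °C for at least 48 hr. Viability was read as ATP luminescence.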
HT1080NT lethal: qHTS for induction of synthetic lethality in tumor cells producing 2HG: qHTS for the HT-1080-NT fibrosarcoma cell line; HT-1080-NT fibrosarcoma viability, CellTiter-Glo ATP luminescence, 48 h; Potency, µM (titrated, usually from 46.1 µM), actives largely listed as cytotoxic; hit rate 1.6% among 360,000; AID 686970, 2013;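 also: NT is the 2HG producing partner of a matched IDH1 knockdown line; nearly all actives have a fitted effect of over 55% in size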
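Compounds were tested in concentration-response format on HT-1080-NT cells for 48 hours at 37 degrees C. Cell viability came from CellTiter-Glo luminescence; curves were classified by r2, response magnitude and activity.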
TGFb inhibitor: qHTS for Inhibitors of TGF-b; hit rate 1.2% among 410,000; Potency, µM (doses to about 46.1 µM), hits mostly inhibitors; HepG2 CAGA-GFP TGF-b/SMAD3 reporter, GFP fluorescence, 18 h; TGF-beta stimulated, 500 pg/mL final; also: nearly all actives have a fitted effect of over 65% in size
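HEPG2 CAGA-GFP cells (1000/well, DMEM with 1% FBS) were pre-incubated 2 h at 37 degrees C, given compound by pin tool, then stimulated with TGF-beta at 500 pg/mL final for 18 h before per-cell GFP fluorescence imaging.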
Of the large screens only hits and unclear results are named; the others gave an inactive call. Calls follow the shape of the dose curve; as a rule, active = well fitted curve in the direction sought with a large enough effect; inconclusive = small, poorly fitted or top-dose-only effect, or another doubt; inactive = no such curve, though single readings can be large; an effect the other way counts as inactive or inconclusive.

CN(C)CCCN(C(=O)c1ccco1)c1nc2ccc(Br)cc2s1	TDP1 cell noCPT 23.1µM, HT1080 IDH1KD tx 20.6µM, DT40 TDP1 CPT 23.1µM, HT1080NT lethal 23.1µM
O=C(Nc1ccncc1)c1ccc2ccccc2c1	TDP1 cell noCPT 13µM, DT40 TDP1 CPT inconclusive
CCOC(=O)c1ccc(-c2ccc(/C=N/NC(=O)c3cncc(Br)c3)o2)cc1	TDP1 cell noCPT 23µM, DT40 TDP1 CPT inconclusive
COc1ccc(-c2noc(N3CCC(C(=O)NCCCN4CC(C)CC(C)C4)CC3)n2)cc1 (stereo unspecified)	TDP1 cell noCPT inconclusive, DT40 TDP1 CPT 3.7µM, TGFb inhibitor inconclusive
Cc1c(Cl)cccc1NC(=O)c1cc2sccc2n1Cc1ccc(F)cc1	TDP1 cell noCPT inconclusive, DT40 TDP1 CPT inconclusive (no result: HT1080 IDH1KD tx, HT1080NT lethal)
C=C(C)Cn1c(CN(C)Cc2ccccc2)nc2c1c(=O)n(C)c(=O)n2C	TDP1 cell noCPT 5.17µM, DT40 TDP1 CPT 7.31µM
COc1ccccc1Cc1c(-c2ccc(C#N)cc2)nc2c(Cl)cc(C(F)(F)F)cn12	TDP1 cell noCPT 15µM, DT40 TDP1 CPT 23µM (no result: HepG2 tox, TGFb inhibitor)
O=C(c1ccncc1)N1CCC2(CCCN(c3ccncc3)C2)CC1	none (no result: HepG2 tox, HT1080 IDH1KD tx, HT1080NT lethal, TGFb inhibitor)
COc1ccc(Oc2nc(-c3ccccn3)nc3ccccc23)cc1	TDP1 cell noCPT 4.1µM, HT1080 IDH1KD tx inconclusive, DT40 TDP1 CPT 3.3µM, HT1080NT lethal inconclusive, TGFb inhibitor inconclusive
Cc1ccc(S(=O)(=O)Nc2nc3ccccc3nc2NCC2CCCO2)cc1C (stereo unspecified)	TDP1 cell noCPT inconclusive, DT40 TDP1 CPT 21µM
COc1ccc([C@@H]2C[C@H]3CN(Cc4ccccc4OC)C(=O)[C@]34CCCN24)cc1C	TDP1 cell noCPT 18µM, DT40 TDP1 CPT inconclusive
O=S1(=O)c2ccccc2N(Cc2ccccc2F)c2ccccc21	DT40 TDP1 CPT inconclusive (no result: HT1080 IDH1KD tx, HT1080NT lethal)
CCOc1ccc2nc(NC(=O)c3nc(SCc4ccccc4F)ncc3Cl)sc2c1	TDP1 cell noCPT inconclusive (no result: HT1080 IDH1KD tx, HT1080NT lethal)
Cn1c(SCC(=O)NNC(=O)c2ccccc2)nnc1C1CC1	none
CCC12CCCN3CCC4(C(=C(C(=O)OC)C1)Nc1ccccc14)C32 (stereo unspecified)	TDP1 cell noCPT 16µM, DT40 TDP1 CPT 16µM
Cc1ccc(-c2cnc3cccnn23)cc1F	TDP1 cell noCPT inconclusive, DT40 TDP1 CPT inconclusive
Cn1c(=O)n(C)c2cc([N+](=O)[O-])c(N3CCN(S(C)(=O)=O)CC3)cc21	none
COc1cc2c(cc1OC)C(c1ccccc1)N(C(=O)c1ccccc1)CC2 (stereo unspecified)	TDP1 cell noCPT inconclusive, DT40 TDP1 CPT inconclusive
C/C(=C\c1ccccc1)C(=O)NCCN1CCOCC1	TGFb inhibitor inconclusive
O=C(CN1CCN(Cc2ccccc2)CC1)N1CCCc2c1c(=O)oc1ccc(O)cc21	TDP1 cell noCPT inconclusive, HT1080 IDH1KD tx inconclusive, DT40 TDP1 CPT 23µM, HT1080NT lethal inconclusive
FC(F)Oc1ccc(NC(=S)NCc2ccccc2)cc1	TDP1 cell noCPT inconclusive
CCN1CCN(C(=O)c2cc(NC(=O)COC)cc3nc(-c4ccncc4)n(C)c23)CC1	none (no result: HepG2 tox, HT1080 IDH1KD tx, HT1080NT lethal, TGFb inhibitor)
COc1ccc(CN2CCN(Cc3ccc4cc(F)ccc4n3)CC2CCO)c(C)c1C (stereo unspecified)	TDP1 cell noCPT inconclusive, HT1080 IDH1KD tx 18µM, DT40 TDP1 CPT 16µM, HT1080NT lethal inconclusive, TGFb inhibitor inconclusive
CC(C)N(C(=O)[C@H]1CC(CC(=O)NCCCN(C)C)C(=O)N2CCc3c([nH]c4ccccc34)[C@]12C)C(C)C (stereo partly specified)	none
